Experimental data as given in PubChem BioAssay (NCI).
About 79,000 compounds went through this panel and 15% of them were active in at least one assay; those are over-represented in the sample as a whole. A number with no mark means an inactive call. Calls of active or inactive are those of the source. Cut-off read from the data, not from the text of the source: active = growth inhibition above about 70%; inactive = the rest.

Key:
[1] = NCI Yeast Anticancer Drug Screen. Data for the wt1 strain (AID 149);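 note: 0% = growth of vehicle-treated wt1 cultures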; settings: S. cerevisiae wt1 strain (SPY 50644) growth inhibition, hits give high values
How it was run: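 wt1 yeast, compound-treated; % growth inhibition vs vehicle control.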

[2] = NCI Yeast Anticancer Drug Screen. Data for the rad50EPP+ strain (AID 151);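 note: 0% = growth of vehicle-treated control cultures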; settings: S. cerevisiae rad50 mutant strain, hits give high values
How it was run: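 Measured: growth inhibition of rad50EPP+ yeast. Reference: vehicle-treated controls. Screen uses strains with defined genetic alterations in DNA damage repair or cell cycle control.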

[3] = NCI Yeast Anticancer Drug Screen. Data for the mgt1 strain (AID 153); settings: S. cerevisiae mgt1 mutant growth inhibition, hits give high values
How it was run: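 Compounds were applied to mgt1 mutant yeast, and growth was then compared against vehicle-treated control cultures to give percent inhibition.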

[4] = NCI Yeast Anticancer Drug Screen. Data for the rad50 strain (AID 155);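 note: 0% = growth of vehicle-only cultures of the same strain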; settings: S. cerevisiae rad50 strain growth inhibition, hits give high values
How it was run: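 Genetically altered yeast (DNA repair pathway); compound treatment; growth inhibition vs vehicle ctrl.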

[5] = NCI Yeast Anticancer Drug Screen. Data for the mec2-1 strain (AID 157); settings: S. cerevisiae mec2-1 strain, hits give high values
How it was run: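 Compounds were applied to mec2-1 yeast cells. Their growth was then compared with that of vehicle-treated cultures to give growth inhibition.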

[6] = NCI Yeast Anticancer Drug Screen. Data for the rad14 strain (AID 159);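 note: 0% = growth of vehicle-treated control cultures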; settings: S. cerevisiae rad14 strain growth inhibition, hits give high values
How it was run: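 Test compounds were applied to a repair-deficient yeast strain. Its growth was then compared with that of cultures given vehicle alone, and inhibition was expressed relative to those controls.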

[7] = NCI Yeast Anticancer Drug Screen. Data for the sgs1 mgt1 strain (AID 161);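 note: 0% = growth of cultures given vehicle only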; settings: S. cerevisiae sgs1 mgt1 strain, hits give high values
How it was run: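 Growth of a repair-deficient yeast mutant was monitored after compound treatment and expressed as inhibition relative to vehicle-treated cultures.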

[8] = NCI Yeast Anticancer Drug Screen. Data for the CLN2oe strain (AID 163);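 note: 0% = growth of vehicle-only control cultures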; settings: S. cerevisiae CLN2oe strain, hits give high values
How it was run: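 Cells of an engineered yeast line with disturbed cell-cycle regulation are treated with compound. Inhibition of growth is then calculated relative to the vehicle-treated reference.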

[9] = NCI Yeast Anticancer Drug Screen. Data for the cln2 rad14 strain (AID 165);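 note: 0% = growth equal to vehicle treated cultures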; settings: S. cerevisiae cln2 rad14 strain, hits give high values
How it was run: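 Strain: cln2 rad14 yeast, altered in cell cycle control and DNA damage repair. Read-out: growth inhibition vs vehicle.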

[10] = NCI Yeast Anticancer Drug Screen. Data for the bub3 strain (AID 167); settings: S. cerevisiae bub3 mutant strain, hits give high values
How it was run: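 Yeast carrying a defined mutation is treated with each compound, and growth is compared with that of vehicle-exposed cells to give inhibition.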

[11] = NCI Yeast Anticancer Drug Screen. Data for the mlh1 strain (AID 171);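 note: 0% = growth of vehicle-treated control cultures of the same strain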; settings: S. cerevisiae mlh1 strain growth inhibition, hits give high values
How it was run: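 Test agents were incubated with yeast bearing a defined DNA damage repair or cell cycle control alteration; values are growth inhibition normalised to vehicle-treated cultures.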

[12] = NCI Yeast Anticancer Drug Screen. Data for the sgs1 strain (AID 173);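 note: 0% = growth of vehicle-only control cultures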; settings: S. cerevisiae sgs1 mutant, hits give high values
How it was run: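 Strain with an altered DNA repair or cell cycle pathway exposed to compound. Growth then measured. Value = inhibition versus vehicle control.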

[13] = NCI Yeast Anticancer Drug Screen. Data for the mlh1 rad18 strain (AID 175); settings: S. cerevisiae mlh1 rad18 strain growth inhibition, hits give high values
How it was run: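 A repair-deficient yeast strain is exposed to test compound, and growth is scored relative to vehicle-treated controls.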

[14] = NCI Yeast Anticancer Drug Screen. Data for the rad18 strain (AID 177); settings: S. cerevisiae rad18 mutant growth inhibition, hits give high values
How it was run: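 DNA-repair-defective yeast; compound treatment; growth inhibition scored against vehicle.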

[15] = NCI Yeast Anticancer Drug Screen. Data for the rad52 strain (AID 147);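 note: 0% = growth of vehicle-treated control cultures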; settings: S. cerevisiae rad52 mutant growth inhibition, hits give high values
How it was run: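 Growth of repair-deficient yeast cells was compared between compound-treated and vehicle-treated cultures to give percent inhibition.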

[16] = NCI Yeast Anticancer Drug Screen. Data for the wt2 strain (AID 169);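 note: 0% = growth of vehicle-treated yeast cultures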; settings: S. cerevisiae wt2 strain growth inhibition, hits give high values
How it was run: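 Growth of compound-treated yeast is measured and expressed as inhibition relative to vehicle-only controls.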

[17] = at 5.0 µM (retest, dose inferred, filed as 0.5)
[18] = at 50.0 µM (retest, dose inferred, filed as 5.0)

CCOc1c(N=Nc2ccccc2OC)c(C)nn1C(=S)S
growth inhibition ([1]; at 1.2 µM): -1% | growth inhibition ([1]; at 3.7 µM): 1% | growth inhibition ([1]; at 11.0 µM): 4% | growth inhibition ([1]; at 33.0 µM): 17% | growth inhibition ([1]; at 100.0 µM): 52% | growth inhibition ([2]; at 1.2 µM): 2% | growth inhibition ([2]; at 3.7 µM): 14% | growth inhibition ([2]; at 11.0 µM): 26% | growth inhibition ([2]; at 33.0 µM): 54% | growth inhibition ([2]; at 100.0 µM): 79% (active) | growth inhibition ([3]; at 1.2 µM): -2% | growth inhibition ([3]; at 3.7 µM): 1% | growth inhibition ([3]; at 11.0 µM): 3% | growth inhibition ([3]; at 33.0 µM): 18% | growth inhibition ([3]; at 100.0 µM): 74% (active) | growth inhibition ([4]; at 1.2 µM): -1% | growth inhibition ([4]; at 3.7 µM): -1% | growth inhibition [4, 17]: -2% | growth inhibition ([4]; at 11.0 µM): 8% | growth inhibition ([4]; at 33.0 µM): 22% | growth inhibition [4, 18]: 36% | growth inhibition ([4]; at 50.0 µM): 98.5% (active) | growth inhibition ([4]; at 100.0 µM): 65% | growth inhibition ([5]; at 1.2 µM): -1% | growth inhibition ([5]; at 3.7 µM): 0% | growth inhibition [5, 17]: -7% | growth inhibition ([5]; at 11.0 µM): 2% | growth inhibition ([5]; at 33.0 µM): 19% | growth inhibition [5, 18]: 4% | growth inhibition ([5]; at 50.0 µM): 97.8% (active) | growth inhibition ([5]; at 100.0 µM): 60% | growth inhibition ([6]; at 1.2 µM): 4% | growth inhibition ([6]; at 3.7 µM): -1% | growth inhibition ([6]; at 11.0 µM): 4% | growth inhibition ([6]; at 33.0 µM): 4% | growth inhibition ([6]; at 100.0 µM): 78% (active) | growth inhibition [7, 17]: 4% | growth inhibition [7, 18]: 49% | growth inhibition ([7]; at 50.0 µM): 97.7% (active) | growth inhibition ([8]; at 1.2 µM): -6% | growth inhibition ([8]; at 3.7 µM): 0% | growth inhibition ([8]; at 11.0 µM): -3% | growth inhibition ([8]; at 33.0 µM): 7% | growth inhibition ([8]; at 100.0 µM): 59% | growth inhibition [9, 17]: -45% | growth inhibition [9, 18]: 4% | growth inhibition ([9]; at 50.0 µM): 98% (active) | growth inhibition ([10]; at 1.2 µM): -7% | growth inhibition ([10]; at 3.7 µM): -1% | growth inhibition [10, 17]: -25% | growth inhibition ([10]; at 11.0 µM): 15% | growth inhibition ([10]; at 33.0 µM): 34% | growth inhibition [10, 18]: 50% | growth inhibition ([10]; at 50.0 µM): 98% (active) | growth inhibition ([10]; at 100.0 µM): 67% | growth inhibition ([11]; at 1.2 µM): -3% | growth inhibition ([11]; at 3.7 µM): 0% | growth inhibition ([11]; at 11.0 µM): 4% | growth inhibition ([11]; at 33.0 µM): 4% | growth inhibition ([11]; at 100.0 µM): 65% | growth inhibition ([12]; at 1.2 µM): -1% | growth inhibition ([12]; at 3.7 µM): 3% | growth inhibition ([12]; at 11.0 µM): 14% | growth inhibition ([12]; at 33.0 µM): 45% | growth inhibition ([12]; at 100.0 µM): 86% (active) | growth inhibition [13, 17]: -30% | growth inhibition [13, 18]: 56% | growth inhibition ([13]; at 50.0 µM): 98.3% (active) | growth inhibition ([14]; at 1.2 µM): -11% | growth inhibition ([14]; at 3.7 µM): -3% | growth inhibition ([14]; at 11.0 µM): 4% | growth inhibition ([14]; at 33.0 µM): 32% | growth inhibition ([14]; at 100.0 µM): 70% (active)

CC1(C)CC(=O)C(/C=N/c2nc(-c3ccccc3)cs2)=C(O)C1
growth inhibition ([15]; at 1.2 µM): 1% | growth inhibition ([15]; at 3.7 µM): 5% | growth inhibition ([15]; at 11.0 µM): 19% | growth inhibition ([15]; at 33.0 µM): 41% | growth inhibition ([15]; at 100.0 µM): 84% (active) | growth inhibition ([3]; at 1.2 µM): -1% | growth inhibition ([3]; at 3.7 µM): -2% | growth inhibition ([3]; at 11.0 µM): 5% | growth inhibition ([3]; at 33.0 µM): 22% | growth inhibition ([3]; at 100.0 µM): 77% (active) | growth inhibition ([4]; at 1.2 µM): -5% | growth inhibition ([4]; at 3.7 µM): -13% | growth inhibition [4, 17]: -3% | growth inhibition ([4]; at 11.0 µM): -4% | growth inhibition ([4]; at 33.0 µM): 40% | growth inhibition [4, 18]: 57% | growth inhibition ([4]; at 50.0 µM): 89.9% (active) | growth inhibition ([4]; at 100.0 µM): 84% (active) | growth inhibition ([5]; at 1.2 µM): 2% | growth inhibition ([5]; at 3.7 µM): 2% | growth inhibition [5, 17]: 0% | growth inhibition ([5]; at 11.0 µM): 8% | growth inhibition ([5]; at 33.0 µM): 35% | growth inhibition [5, 18]: 32% | growth inhibition ([5]; at 50.0 µM): 20.1% | growth inhibition ([5]; at 100.0 µM): 76% (active) | growth inhibition ([6]; at 1.2 µM): 3% | growth inhibition ([6]; at 3.7 µM): 5% | growth inhibition ([6]; at 11.0 µM): 17% | growth inhibition ([6]; at 33.0 µM): 45% | growth inhibition ([6]; at 100.0 µM): 83% (active) | growth inhibition [7, 17]: -5% | growth inhibition [7, 18]: 38% | growth inhibition ([7]; at 50.0 µM): 94.2% (active) | growth inhibition ([8]; at 1.2 µM): -4% | growth inhibition ([8]; at 3.7 µM): -5% | growth inhibition ([8]; at 11.0 µM): 1% | growth inhibition ([8]; at 33.0 µM): 25% | growth inhibition ([8]; at 100.0 µM): 61% | growth inhibition [9, 17]: 35% | growth inhibition [9, 18]: 21% | growth inhibition ([9]; at 50.0 µM): 45.4% | growth inhibition ([10]; at 1.2 µM): -2% | growth inhibition ([10]; at 3.7 µM): -3% | growth inhibition [10, 17]: -19% | growth inhibition ([10]; at 11.0 µM): -1% | growth inhibition ([10]; at 33.0 µM): 23% | growth inhibition [10, 18]: 19% | growth inhibition ([10]; at 50.0 µM): 75.1% (active) | growth inhibition ([10]; at 100.0 µM): 68% | growth inhibition ([16]; at 1.2 µM): -2% | growth inhibition ([16]; at 3.7 µM): 1% | growth inhibition ([16]; at 11.0 µM): 7% | growth inhibition ([16]; at 33.0 µM): 36% | growth inhibition ([16]; at 100.0 µM): 82% (active) | growth inhibition ([11]; at 1.2 µM): 0% | growth inhibition ([11]; at 3.7 µM): 3% | growth inhibition ([11]; at 11.0 µM): 12% | growth inhibition ([11]; at 33.0 µM): 45% | growth inhibition ([11]; at 100.0 µM): 81% (active) | growth inhibition ([12]; at 1.2 µM): 2% | growth inhibition ([12]; at 3.7 µM): 5% | growth inhibition ([12]; at 11.0 µM): 26% | growth inhibition ([12]; at 33.0 µM): 63% | growth inhibition ([12]; at 100.0 µM): 83% (active) | growth inhibition [13, 17]: 10% | growth inhibition [13, 18]: 87% (active) | growth inhibition ([13]; at 50.0 µM): 97% (active) | growth inhibition ([14]; at 1.2 µM): 6% | growth inhibition ([14]; at 3.7 µM): 22% | growth inhibition ([14]; at 11.0 µM): 72% (active) | growth inhibition ([14]; at 33.0 µM): 88% (active) | growth inhibition ([14]; at 100.0 µM): 91% (active)
